# The supplement of paper PMC13380429
# Columns and labels:
# [1] = test system: Vero E6 infected with SARS-CoV-2; test: morphology score (similarity to uninfected cells); higher = more like uninfected cells; conditions: 24 h
# [2] = test system: Vero E6 infected with SARS-CoV-2; test: SARS-CoV-2 infection rate relative to infected DMSO; higher = more infection, active = 60 or less; conditions: 24 h
# [3] = test system: Vero E6 infected with SARS-CoV-2; test: inhibition of SARS-CoV-2 cytopathic effect; higher = more antiviral protection, active = above 15; conditions: 48 h
structure (smiles),measurement,setting,value
CC[C@@H]1C(=O)N(C)c2cnc(Nc3ccc(C(=O)NC4CCN(C)CC4)cc3OC)nc2N1C1CCCC1 (10 µM),morphology score,[1],-0.305
same,SARS-CoV-2 infection rate,[2],104% (inactive)
O=c1cc(-c2cccc3c2Sc2ccccc2S3)oc(N2CCOCC2)c1 (10 µM),morphology score,[1],0.284
same,SARS-CoV-2 infection rate,[2],83% (inactive)
O=C1N(c2ccccc2)c2ccccc2C1(Cc1ccncc1)Cc1ccncc1 [linopirdine] (10 µM),morphology score,[1],0.249
same,SARS-CoV-2 infection rate,[2],91% (inactive)
CCC(NC(C)C)C(O)c1ccc(O)c2[nH]c(=O)ccc12 (stereo not drawn) [procaterol] (10 µM),morphology score,[1],0.142
same,SARS-CoV-2 infection rate,[2],88% (inactive)
CCCN(CCC)CCc1cccc2c1CC(=O)N2 [ropinirole] (10 µM),morphology score,[1],-0.139
same,SARS-CoV-2 infection rate,[2],112% (inactive)
CCc1cc(C(C)=O)c(O)cc1OCCCCCC(C)(C)c1nn[nH]n1,inhibition of SARS-CoV-2 cytopathic effect,[3]; 1 nM,-2.28% (inactive)
same,inhibition of SARS-CoV-2 cytopathic effect,[3]; 8.33 nM,0.23% (inactive)
same,inhibition of SARS-CoV-2 cytopathic effect,[3]; 100 nM,0.43% (inactive)
N[C@H]1CCN(O)C1=O (10 µM),morphology score,[1],0.0281
same,SARS-CoV-2 infection rate,[2],99.2% (inactive)
O=C(O)C1=CCCN(CCON=C(c2ccccc2)c2ccccc2)C1,inhibition of SARS-CoV-2 cytopathic effect,[3]; 1 nM,-1.65% (inactive)
same,inhibition of SARS-CoV-2 cytopathic effect,[3]; 8.33 nM,0.36% (inactive)
same,inhibition of SARS-CoV-2 cytopathic effect,[3]; 100 nM,0.96% (inactive)
same,inhibition of SARS-CoV-2 cytopathic effect,[3]; 833.33 nM,0.86% (inactive)
same,inhibition of SARS-CoV-2 cytopathic effect,[3]; 10000 nM,2.06% (inactive)
Cc1nc(C)c(-c2ccc(C3CCC(CC(=O)O)CC3)cc2)nc1C(N)=O (stereo not drawn),inhibition of SARS-CoV-2 cytopathic effect,[3]; 1 nM,5.02% (inactive)
same,inhibition of SARS-CoV-2 cytopathic effect,[3]; 8.33 nM,2.17% (inactive)
same,inhibition of SARS-CoV-2 cytopathic effect,[3]; 100 nM,0.91% (inactive)
same,inhibition of SARS-CoV-2 cytopathic effect,[3]; 833.33 nM,3.12% (inactive)
same,inhibition of SARS-CoV-2 cytopathic effect,[3]; 10000 nM,-3.42% (inactive)
Nc1sc2c(c1C(=O)c1ccc(Cl)cc1)CCCC2,inhibition of SARS-CoV-2 cytopathic effect,[3]; 1 nM,-0.5% (inactive)
same,inhibition of SARS-CoV-2 cytopathic effect,[3]; 8.33 nM,3.31% (inactive)
same,inhibition of SARS-CoV-2 cytopathic effect,[3]; 100 nM,0.38% (inactive)
Cc1[nH]c(/C=C2\C(=O)Nc3ccc(S(=O)(=O)N(C)c4cccc(Cl)c4)cc32)c(C)c1C(=O)N1CCN(C)CC1,inhibition of SARS-CoV-2 cytopathic effect,[3]; 1 nM,2.2% (inactive)
same,inhibition of SARS-CoV-2 cytopathic effect,[3]; 8.33 nM,0.76% (inactive)
same,inhibition of SARS-CoV-2 cytopathic effect,[3]; 100 nM,-0.49% (inactive)
same,inhibition of SARS-CoV-2 cytopathic effect,[3]; 833.33 nM,0.96% (inactive)
same,inhibition of SARS-CoV-2 cytopathic effect,[3]; 10000 nM,-1.88% (inactive)
